Screening data (PubChem BioAssay)
Many of the other results were omitted from the sample, so hits are more common in it than they were.
D1 allo mod = allosteric modulators of human D1 dopamine receptor | P21728 | 58,000 tested, 5.9% active | AID 641 | B-score at 10 µM | HEK293 D1, CRE-luciferase, dopamine EC30 potentiation; actives deviate in either direction;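 active = luminescence count or its row- and column-corrected plate score outside the 99.7% band of the plate's sample wells, on either side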
hDAT+cocaine = modulates human dopamine transporter uptake under cocaine; Q01959; LLC-PK1 hDAT cells, [14C]-dopamine uptake with cocaine IC80; actives deviate in either direction; B-score at 10 µM; 110,000 tested, 1.3% active;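 active = Z score or B-score, a plate-position-corrected score, falls beyond the plate's 99.7% confidence bounds, in either direction; inactive = both scores lie inside the 99.7% bounds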
Target sequence (Q01959 whole entry, looked up): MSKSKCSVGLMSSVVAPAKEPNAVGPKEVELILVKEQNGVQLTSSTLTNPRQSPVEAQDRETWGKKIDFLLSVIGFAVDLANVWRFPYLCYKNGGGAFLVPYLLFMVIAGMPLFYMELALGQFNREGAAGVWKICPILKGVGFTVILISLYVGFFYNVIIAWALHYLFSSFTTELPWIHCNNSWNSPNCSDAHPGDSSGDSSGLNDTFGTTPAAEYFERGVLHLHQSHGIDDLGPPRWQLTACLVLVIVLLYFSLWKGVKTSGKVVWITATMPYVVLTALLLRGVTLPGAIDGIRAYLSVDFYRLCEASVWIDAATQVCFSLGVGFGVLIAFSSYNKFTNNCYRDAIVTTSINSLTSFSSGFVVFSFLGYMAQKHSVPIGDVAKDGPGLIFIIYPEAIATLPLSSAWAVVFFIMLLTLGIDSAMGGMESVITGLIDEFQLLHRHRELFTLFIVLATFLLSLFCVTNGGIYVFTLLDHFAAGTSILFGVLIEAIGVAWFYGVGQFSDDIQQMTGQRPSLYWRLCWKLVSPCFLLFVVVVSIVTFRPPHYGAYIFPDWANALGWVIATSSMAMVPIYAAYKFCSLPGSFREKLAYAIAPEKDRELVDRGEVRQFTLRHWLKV
BAP1 block = blocks human BAP1 ubiquitin-AMC hydrolysis. 72,000 tested, 0.48% active. Q92560. recombinant BAP1, Ub-AMC hydrolysis fluorescence kinetic; hits give low values. calls only at 20 µM;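 active = activity remaining at or below 50% of control, provided the compound also passes the data quality filters; inactive = the rest, including low values that fail the filters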
BAP1 inh conf = confirmation of human BAP1 enzyme inhibitors; shares compounds with BAP1 block; purified BAP1, Ub-ethyl ester hydrolysis, HPLC; hits give low values; % of control activity, % at 20 µM; 310 tested, 8% active;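 active = percent of control activity at or below 60%; inconclusive = HPLC trace unusable from injection failure or solvent front hiding peaks; inactive = the rest, plus ubiquitin peak ratio over a set limit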
D1 mod confirm = confirmation of human D1 dopamine receptor allosteric modulators; shares compounds with D1 allo mod; HEK293 D1 CRE-luciferase, dopamine EC30 potentiation; hits give high values; luminescence at 10 µM; 2,200 tested, 88% active; AID 642;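 active = luminescence in either of two replicates above the same-plate mean plus 3 SD of the low-dose dopamine control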
D1 no dopamine = secondary test of D1 modulators: activity without dopamine; shares compounds with D1 allo mod; HEK293 D1 CRE-luciferase, luminescence, no dopamine; hits give high values; luminescence at 10 µM; 1,900 tested, 0.8% active; AID 646; in the data active = luminescence above about 3900
Isoprot counter = isoproterenol response counter-screen activity for D1 modulators | luminescence at 10 µM | shares compounds with D1 allo mod | HEK293 D1 CRE-luciferase, isoproterenol EC30 counter-screen; hits give high values | 2,200 tested, 63% active | AID 647;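 active = luminescence in either replicate above plate mean of wells with a partly effective reference agonist dose plus 3 SD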;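 note: isoproterenol raises cAMP through native beta-adrenoceptor Gs so signal bypasses D1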
Numbers stand for hits; i = inactive; ? = inconclusive; nt = no result shown; + = active, no number.

SMILES	D1 allo mod	hDAT+cocaine	BAP1 block	BAP1 inh conf	others
COc1cccc(Cn2c(C3CC3)nc3ccc(NC(=O)c4ccco4)cc3c2=O)c1	i	nt	+	i
C(=Nc1c(-c2ccccc2)nc2n1CCS2)c1ccccc1	nt	nt	i	nt
Cc1ccc2c(c1)c1c(n2CC(O)Cn2nc(C)c(Br)c2C)C(=O)CCC1 (centres undefined)	i	i	+	i
COc1ccc(CCNC(=O)Cn2nnc(-c3ccc(N4CCOCC4)cc3)n2)cc1OC	i	i	i	nt
CCOC(=O)c1c(NCC2CCCO2)c2ccccc2[nH]c1=O (centres undefined)	nt	i	nt	nt
Cc1ccc(NC(=O)CSc2nnc(N3C(=O)c4ccccc4C3=O)s2)c(C)c1	nt	nt	i	nt
Cc1ccc(C2=Nn3cnnc3SC2)cc1	nt	nt	i	nt
NS(=O)(=O)c1ccc(CNC(=O)NC23CC4CC(CC(C4)C2)C3)cc1	i	i	+	i
COc1ccc(CN2C(=O)C3C(c4ccccc4)OC4(C(=O)c5ccccc5C4=O)C3C2=O)cc1 (centres undefined)	nt	nt	i	nt
Clc1ccc(OCc2nn3c(-c4ccco4)nnc3s2)c(Cl)c1	i	i	+	i
O=C(Cn1cc2c(n1)CCCCC2)Nc1ccc(F)cc1F	i	i	i	nt
Cc1ccc(O)c(N=CC2=C(O)c3ccccc3C2=O)c1	i	i	+	i
CCCC(c1nnnn1CC(=O)OCC)N(Cc1cc2ccc(C)cc2[nH]c1=O)C1CCCC1 (centres undefined)	nt	i	i	nt
CSCCOC(=O)C1=C(C)NC(=O)NC1c1cccc([N+](=O)[O-])c1 (centres undefined)	nt	nt	i	nt
CC(C)(C)n1nc2c(c1NC(=O)c1ccccc1[N+](=O)[O-])CSC2	nt	nt	i	nt
O=c1oc2ccc(Br)cc2cc1-c1nc(-c2ccc(Br)cc2)cs1	nt	nt	i	nt
CC1Sc2sc(=S)sc2SC(C)C1=O (centres undefined)	nt	nt	i	nt
CC(C)C(C(=O)Nc1ccccc1C(N)=O)N1C(=O)c2ccccc2C1=O (centres undefined)	nt	nt	i	nt
CC(C)CCSc1nc2c(c(=O)[nH]c(=O)n2C)n1CCC(C)C	nt	nt	i	nt
COc1ccc(N(CC(=O)Nc2ccc(F)c(Cl)c2)S(=O)(=O)c2c(C)noc2C)cc1	i	i	+	i
O=C(c1ccccc1Cl)N1CCN(c2ccc(F)cc2)CC1	nt	nt	i	nt
Cc1ccc(S(=O)(=O)Nc2ccc(Br)cc2C(=O)c2ccc(Cl)cc2)cc1	nt	nt	i	nt
CC(C)Cn1c2c(c(O)c(C(=O)Nc3nccs3)c1=O)CCCC2	i	nt	+	i
CCOC(=O)c1ccc(NC2c3ncccc3C(=O)N2Cc2ccc(F)cc2)cc1 (centres undefined)	i	i	i	nt
CNC(=O)CSCc1cnn(-c2ccccc2)c1-n1cccc1	nt	i	nt	nt
SMILES	D1 allo mod	hDAT+cocaine	BAP1 block	BAP1 inh conf	others
NC(=O)c1ccccc1N/C=C/C(=O)c1ccco1	i	i	+	i
COc1cccc(C(=O)Nc2nnc(-c3ccncc3)s2)c1	nt	nt	i	nt
COc1ccc(NS(=O)(=O)c2cccc(-c3nnc4n3CCCCC4)c2)cc1	nt	i	nt	nt
CCOC(=O)N1CCN(S(=O)(=O)c2ccc(C(=O)Nc3sc4c(c3C#N)CCC4)cc2)CC1	i	nt	+	i
CCOC(=O)Cc1csc(-n2sc3ccccc3c2=O)n1	i	i	+	42
CCc1ccccc1NC(=O)c1cnn2c1NC(c1cc(OC)c(OC)c(OC)c1)CC2C(F)(F)F (centres undefined)	nt	nt	i	nt
N#Cc1c(NC(=O)COC(=O)C2CC3C=CC2C3)oc(-c2ccccc2)c1-c1ccccc1 (centres undefined)	i	i	+	42
CC(=O)N/C(N)=N\c1nc2cc(C)ccc2o1	nt	nt	i	nt
COc1nc(OC)nc(N2CCC(C(=O)NCc3ccco3)CC2)n1	i	i	i	nt
Cc1c(CCC#N)c(N2CCCCC2)n2c(nc3ccccc32)c1C#N	i	nt	i	nt
CC1CCN(S(=O)(=O)c2ccc(NC(=O)Cc3ccccc3)cc2)CC1	nt	i	nt	nt
Cn1cc(/C=N/n2cnc3scc(-c4ccccc4)c3c2=O)c2ccccc21	i	i	+	i
Cc1cccc(-c2cc3nc4c(c(N5CCOCC5)n3n2)CCCC4)c1	i	i	+	i
CC(=O)Nc1nc2ccc(N)cc2s1	nt	nt	i	nt
Cc1ccc(OCC(O)CN2CCN(c3ccccc3)CC2)cc1C (centres undefined)	nt	nt	i	nt
CC(C)NC(=O)c1nn2c(C(F)(F)F)cc(-c3ccc(Br)cc3)nc2c1Br	nt	nt	i	nt
COc1ccccc1Oc1coc2cc(O)ccc2c1=O	i	i	+	i
O=C(OCCN1C(=O)c2cccc3c(N4CCOCC4)ccc(c23)C1=O)c1ccccc1Br	nt	nt	i	nt
CCCCc1ccc(-c2ccc(Br)cc2)nc1	nt	i	nt	nt
CC(OC(=O)c1cccnc1SCc1cc(=O)n2ccccc2n1)c1ccccn1 (centres undefined)	nt	i	nt	nt
CCOC(=O)C1=C(C)NC(SCC(N)=O)=C(C#N)C1c1cccs1 (centres undefined)	nt	i	nt	nt
Cc1cccc(C)c1NC(=O)CSc1nnnn1-c1ccccc1	nt	nt	i	nt
N#Cc1cc(-c2ccccc2)nn1-c1ccccc1	i	i	+	i
CCOC(=O)CSc1nc2cc(OC)ccc2cc1C#N	i	-9.8	+	i
Cc1cc(C)c2c(=O)[nH]n(C3CCOC(C)(C)C3)c2n1 (centres undefined)	i	i	i	nt
SMILES	D1 allo mod	hDAT+cocaine	BAP1 block	BAP1 inh conf	others
Clc1ccc(C2Nc3ccccc3-n3cccc32)cc1 (centres undefined)	i	i	+	i
COCCn1nnnc1C(c1cc2ccc(C)cc2[nH]c1=O)N(Cc1ccco1)Cc1cccs1 (centres undefined)	i	i	+	i
c1ccc(-c2nc(N3CCOCC3)c3ccccc3n2)nc1	i	i	i	nt
CN=CC1=C(O)c2ccccc2C1=O	nt	i	i	nt
O=C(OCc1nnc(-c2ccccc2)o1)c1ccco1	i	i	i	nt
O=C(C1CCN(c2nnc(-n3cccc3)s2)CC1)N1CCN(c2cccc(C(F)(F)F)c2)CC1	i	i	+	i
COc1ccc2c(C=Nc3c(C)n(C)n(-c4ccccc4)c3=O)c(O)n(Cc3ccco3)c(=O)c2c1	i	4.2	+	i
OCCn1c(-c2ccc(Cl)cc2)cn2c3ccccc3nc12	nt	nt	i	nt
CCCC(c1nnnn1CC(=O)OCC)N(Cc1cc2c(C)cc(C)cc2[nH]c1=O)C1CCCC1 (centres undefined)	i	i	+	i
O=C(CSc1nc2scc(-c3ccco3)c2c(=O)n1-c1ccccc1)N1CCOCC1	i	i	i	nt
C=CCc1ccccc1OCCn1ccnc1	4.2	i	+	i	D1 mod confirm=15712;D1 no dopamine=i;Isoprot counter=i
O=C(O)c1cc(C(=O)O)cc(C23CC4CC(CC(C4)C2)C3)c1	nt	nt	i	nt
CCCn1c(SCC(=O)Nc2sc(C)c(C)c2C(=O)OCC)nc2c1c(=O)n(C)c(=O)n2C	6.5	i	+	i	D1 mod confirm=8860;D1 no dopamine=i;Isoprot counter=i
